Test results: PubChem BioAssay AID1347076 (National Center for Advancing Translational Sciences (NCATS), 2019)
In all, about 400,000 compounds went through this assay and about 13,000 (3.2%) were called active. Where a call stands in place of a potency, no number is given. Inconclusive results (about 18%) are left out. Calls follow the shape of the dose curve; as a rule, active = well fitted cell-killing curve with a large enough effect; inconclusive = small, poorly fitted or top-dose-only effect, or effect the other way; inactive = flat fitted curve, though single readings scatter. For the sample, actives were picked, then their nearest neighbours and some compounds at random.

Assay: qHTS assay for MDR1-selective chemotherapeutics: Primary screen using the drug-selected MDR subline cells KB-V1; also: nearly all actives have a fitted effect of over 60% in size
Conditions: KB-V1 MDR cells viability, CellTiter-Glo, 72 h; series mostly up to 46.1 µM
Text: A prime difficulty in effectively treating cancer is the development of cellular resistance to multiple structurally unrelated anticancer drugs, a phenomenon known as multidrug resistance (MDR). […] Numerous strategies to overcome P-gp-mediated MDR have been explored, including the design of drugs that evade recognition and efflux, and development of inhibitors to block efflux and restore drug accumulation. […] An alternative approach is to exploit resistance by identifying drugs that target MDR cells over the non-resistant parental cells from which they were selected. […] The development of MDR1-selective agents represents a new strategy for resolving multidrug resistance, as it remains a long-standing clinical challenge for cancer chemotherapy.
Our goal is to identify compounds that selectively kill P-gp-expressing MDR cells. We will identify MDR1-selective compounds by comparing toxicity of compounds in the screening library against parental, drug-naive (KB-3-1) adenocarcinoma cells as well as their drug-selected MDR sub-line (KB-V1). The differential toxicity of compounds against these two cell lines will be used to identify MDR1-selective compounds, whose cytotoxicity is potentiated, rather than diminished, by P-gp expression. This assay will be utilized to conduct a quantitative high-throughput screen (qHTS) in collaboration with the NIH Chemical Genomics Center to identify selective agents, and probe hits arising from the screen will be validated using secondary assays and characterized through a well-established follow-up research program. This screen was run against the entire NCGC library collection of about 400,000 compounds.
NIH Molecular Libraries Probe Production Network [MLPCN]
NIH Chemical Genomics Center [NCGC]
PI: Michael Gottesman, National Cancer Institute, NIH
Briefly, 5 microL of media containing either KB-V1 cells (columns 1-2, 4-48) are dispensed into Greiner white, treated solid-bottom 1536-well assay plates (media-only control is added to column 3). Compounds are then transferred via Kalypsys pin tool equipped with 1536-pin array (10 nL slotted pins, V&P Scientific, San Diego, CA). Following addition of compound, the plates are incubated at 37 degrees C for 72 hours. CellTiter-Glo (2.5 µL/well) is then added, and the plates are read in a ViewLux reader (Perkin-Elmer, clear luminescence filter, 1 second exposure, 1x binning) following a 10 minute incubation. All cells are dispensed in DMEM phenol-red free media containing 10% FBS.
Library plates were screened starting from the lowest and proceeding to the highest concentration. Vehicle-only plates, with DMSO being pin-transferred to columns 5-48, will be inserted uniformly at the beginning and the end of each library in order to monitor and record any shifts in the background, which can be affected by reagent dispensers or loss in enzyme activity over time. Screening data will be corrected, normalized, and concentration-effect relationships will be derived by using publicly-available NCGC, NCATS curve fitting algorithms (http://ncgc.nih.gov/pub/openhts).
Potency is read from the fitted curve at half-maximal effect.

| SMILES | Potency |
| --- | --- |
| COc1ccc(OC)c(CNC(=O)C2CCCN(c3nc4ccccc4o3)C2)c1 (stereo not given) | inactive |
| OC[C@@H]1CN(Cc2ccc(F)cc2)C[C@H](n2cnc3c(NC4CCCC4)ncnc32)O1 | inactive |
| C=CCC[C@H](CCCCC)OC(=O)/C=C/[C@H](O)[C@@H](O)C[C@@H](O)CC=C | inactive |
| CC(C)c1ccc(NC(=O)c2ccc(Cn3nc(N4CCN(c5ccccc5)CC4)ccc3=O)o2)cc1 | inactive |
| NC(=O)C1CCN(C(=O)c2cccc(NC(=O)c3nsc4ccccc34)c2)CC1 | inactive |
| COCCCn1c(=O)/c(=C/c2ccccc2OC(C)C)s/c1=C(\C#N)C(=O)Nc1ccc(C(=O)O)cc1 | inactive |
| COCC1CCCCN1C(=O)c1cc(COc2ccc(C)c(C)c2)on1 (stereo not given) | inactive |
| CS(=O)(=O)N(Cc1nc2sc3c(c2c(=O)[nH]1)CCCC3)C1CCCCC1 | 16.4 µM (active) |
| N#Cc1nc(NCc2ccc(Cl)c(Cl)c2)c2ncn(CCCO)c2n1 | inactive |
| COC(=O)c1sccc1S(=O)(=O)N(CC(=O)Nc1ccc(C)c(F)c1)c1ccc(C)c(C)c1 | inactive |
| Cc1cc(N2CCN(S(=O)(=O)c3ccc(C)c(C)c3)CC2)c2ccccc2n1 | 3.26 µM (active) |
| O=C(Nc1ccn(Cc2ccccc2)n1)c1cccc(F)c1 | inactive |
| CCn1c(/C=C/c2ccc([N+](=O)[O-])o2)nc2ccccc2c1=O | 5.17 µM (active) |
| COc1ccc2nc(N3CCCC(O)C3)c(C#N)cc2c1 (stereo not given) | inactive |
| CCn1c2c(c(=O)n3ncc(C(=O)N4CCN(c5ccccc5)CC4)c13)CN(Cc1ccc(OC)cc1)CC2 | inactive |
| Cc1ccc(NC(=O)CNCc2ccccn2)cc1S(=O)(=O)N(C)C | inactive |
| O=C(NCc1ccco1)c1ccc(Cn2c(=O)c3sccc3n(Cc3ccc(F)cc3)c2=O)cc1 | inactive |
| CC(C)(C)OC(=O)NNc1c2ccccc2nc2ccccc12 | 9.2 µM (active) |
| O=C(c1ccc(N2CCOCC2)c([N+](=O)[O-])c1)N1CCN(c2ccccc2F)CC1 | inactive |
| COc1ccccc1Oc1ccc(S(=O)(=O)Nc2cccnc2)cc1 | 2.59 µM (active) |
| CCCS(=O)(=O)NC(=O)C1(C)CCCN(C(=O)c2cccs2)C1 (stereo not given) | inactive |
| O=C1c2ccccc2C(=O)N1CCCCCCN1C(=O)c2ccccc2C1=O | inactive |
| COc1ccc(C(=O)OCC(=O)c2ccc(C)c(S(=O)(=O)N3CCOCC3)c2)cc1OC | inactive |
| C[C@H]1CN([C@@H](C)CO)C(=O)c2cc(-c3ccccc3F)cnc2O[C@H]1CN(C)C(=O)C1CCOCC1 | inactive |
| CNCC(O)CN1CCN(c2ccccc2OC)CC1 (stereo not given) | inactive |
| O=C(Nc1ccccc1N1CCN(c2ccccc2)CC1)c1cccc(F)c1 | 11.6 µM (active) |
| COc1ccc(C(=O)N2CCCCC2c2cc(C(=O)Nc3ccc(F)c(Cl)c3)no2)cc1 (stereo not given) | inactive |
| COc1cc(OC)c(/C=C/c2ccnc3ccccc23)c(OC)c1 | inactive |
| O=C(Nc1ccc(Cl)cc1)c1csc([C@H]2C[C@H](O)[C@@H](CO)O2)n1 | inactive |
| CCCC12CN3CC(CCC)(CN(C1)C3c1c[nH]c3ccc(OC)cc13)C2=O (stereo not given) | inactive |
